Reference: PubChem BioAssay (NCI)
“And” between values parts separate entries of the source, which are not always exact repeats. Identical values can stand only once. The panel holds about 83,000 compounds, 20% with a hit somewhere; the sample as a whole holds those more often.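 Activity criterion: percent growth below 10, measured after cells in 96-well plates were exposed to a single compound concentration for 48 hours.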 The source made the active and inactive calls.

Key:
Assay in all cases: NCI-60 one-dose screen, 48 h (100 = growth as untreated, 0 = no growth, -100 = all killed)
Conditions in all cases: 10 µM unless noted
T-47D breast = tested on: T-47D breast
BT-549 breast = tested on: BT-549 breast
MDA-MB-435 melanoma = tested on: MDA-MB-435 melanoma
SW-620 colon = tested on: SW-620 colon
MCF7 breast = tested on: MCF7 breast
HCT-116 colon = tested on: HCT-116 colon
HCC-2998 colon = tested on: HCC-2998 colon
KM12 colon = tested on: KM12 colon

Measured: growth

CCCCCO/N=C\c1c2c(O)c3c(O)c(C)c4c(c3c1O)C(=O)C(C)(O/C=C\C(OC)C(C)C(OC(C)=O)C(C)C(O)C(C)C(O)C(C)/C=C\C=C(\C)C(=O)N2)O4 (stereo unspecified)
inactive: T-47D breast 26.8% | BT-549 breast 33.1% | MDA-MB-435 melanoma 15.8% | SW-620 colon 18.3% | MCF7 breast 17% | KM12 colon 17.3%
active: HCT-116 colon 9.51% | HCC-2998 colon 6.51%

CCOc1ccc(C(=O)Cc2ccccc2)cc1
inactive: T-47D breast 98% and 100% | BT-549 breast 113% and 116% | MDA-MB-435 melanoma 106% and 102% | SW-620 colon 108% and 110% | MCF7 breast 103% and 104% | HCT-116 colon 107% and 110% | HCC-2998 colon 106% and 98.2% | KM12 colon 116% and 110%

CCOC(=O)c1ccc(Nc2ncnc3c2cnn3-c2cccc(F)c2)cc1
inactive: T-47D breast 100% | BT-549 breast 100% | MDA-MB-435 melanoma 103% | SW-620 colon 99.8% | MCF7 breast 95% | HCT-116 colon 99.3% | HCC-2998 colon 104% | KM12 colon 99.3%

O=S(=O)(Nc1ccc(F)cc1)c1ccc(-c2cnc(C3CC3)o2)cc1
inactive: T-47D breast 32.6% | BT-549 breast 52.8% | SW-620 colon 20.6% | MCF7 breast 16.3% | HCT-116 colon 18.8% | HCC-2998 colon 56.4% | KM12 colon 21.2%
active: MDA-MB-435 melanoma -10.3%

Cn1cc(-c2csc(-c3cn(CCOC(N)=O)c4ccccc34)n2)c2cccnc21
active: MDA-MB-435 melanoma 8.15%
inactive: T-47D breast 45.8% | BT-549 breast 79.5% | SW-620 colon 67.9% | MCF7 breast 58.2% | HCT-116 colon 86.5% | HCC-2998 colon 90.4% | KM12 colon 67%

Clc1cccc(Nc2ncnc3ccc(-c4cncc(-n5cnnn5)c4)cc23)c1
inactive: T-47D breast 44.8% | BT-549 breast 44.9% | MDA-MB-435 melanoma 89.8% | SW-620 colon 96.8% | MCF7 breast 67.7% | HCT-116 colon 38.1% | HCC-2998 colon 93.6% | KM12 colon 91.4%

ON=C1CCCCCCCC1
inactive: T-47D breast 97.7% and 99.2% | BT-549 breast 110% and 101% | MDA-MB-435 melanoma 103% and 113% | SW-620 colon 108% and 105% | MCF7 breast 98.9% and 91.3% | HCT-116 colon 105% and 104% | HCC-2998 colon 100% and 103% | KM12 colon 97% and 97.8%

COc1c(O)c(O)cc2c3c(oc12)CC(c1ccc2c(c1)OCO2)CC3=O (stereo unspecified)
inactive: T-47D breast 43.8% | BT-549 breast 56.2% | MDA-MB-435 melanoma 39.8% | SW-620 colon 38.7% | MCF7 breast 35.5% | HCT-116 colon 32.1% | HCC-2998 colon 92.9% | KM12 colon 66%

CC(=O)N1N=C(c2ccc(F)cc2)CC1c1sc(N(C)Cc2ccccc2)nc1Cl (stereo unspecified)
inactive: T-47D breast 74.1% | BT-549 breast 95.2% | MDA-MB-435 melanoma 96.5% | SW-620 colon 99.4% | MCF7 breast 76% | HCT-116 colon 84.5% | HCC-2998 colon 91.2% | KM12 colon 92.4%

COc1ccc2c(c1)CC[C@@H]1[C@@H]2CC[C@]2(C)C3C(=CCC4C(=O)N(c5ccccc5)C(=O)C43)C[C@@H]12 (stereo partly specified)
inactive: T-47D breast 99.6% | BT-549 breast 110% | MDA-MB-435 melanoma 86.4% | SW-620 colon 90.6% | MCF7 breast 111% | HCT-116 colon 66.9% | HCC-2998 colon 93.6% | KM12 colon 93.6%

COc1ccc(Nc2ncnc3ccc(-c4cncc(NS(C)(=O)=O)c4)cc23)cc1Cl
inactive: BT-549 breast 24.5% | MDA-MB-435 melanoma 49.1% | SW-620 colon 37.7% | MCF7 breast 15% | HCT-116 colon 19.1% | HCC-2998 colon 49.3% | KM12 colon 61%
active: T-47D breast -13.6%

C=CCOc1ccc(/C=C2\SC(=S)N(CCc3ccc(O)cc3)C2=O)cc1
inactive: T-47D breast 82.8% | BT-549 breast 93.6% | MDA-MB-435 melanoma 77.5% | SW-620 colon 88.9% | MCF7 breast 86.5% | HCT-116 colon 99.6% | HCC-2998 colon 114% | KM12 colon 91.5%

COc1ccc(C2=C(CN)C(O)NC(=NCC(=O)c3ccc4ccccc4c3)N2)cc1 (stereo unspecified)
inactive: T-47D breast 101% | BT-549 breast 99% | MDA-MB-435 melanoma 103% | SW-620 colon 112% | MCF7 breast 96.2% | HCT-116 colon 92.7% | HCC-2998 colon 107% | KM12 colon 97.2%

COc1ccc2c(c1)CCNC21C(=O)Nc2c(Br)cc(Br)cc21 (stereo unspecified)
inactive: T-47D breast 90.3% | BT-549 breast 103% | MDA-MB-435 melanoma 101% | SW-620 colon 97.4% | MCF7 breast 101% | HCT-116 colon 103% | HCC-2998 colon 105% | KM12 colon 104%

CCCCC(NC(=O)CN1C(=O)/C(=C/C(C)=C/c2ccccc2)SC1=S)C(=O)O (stereo unspecified)
inactive: T-47D breast 105% | BT-549 breast 112% | MDA-MB-435 melanoma 104% | SW-620 colon 94.6% | MCF7 breast 93.3% | HCT-116 colon 98.5% | HCC-2998 colon 110% | KM12 colon 102%

O=C(Nc1ccc(Cl)c(Cl)c1)Nc1ccc(Cl)c(Cl)c1
-51.5% (active) and 12.6% (inactive): T-47D breast
-60.5% (active) and 19.3% (inactive): SW-620 colon
active: HCT-116 colon -89.9% and 4.25%
-80.9% (active) and 13.6% (inactive): MDA-MB-435 melanoma
-96.3% (active) and 14% (inactive): KM12 colon
-75.9% (active) and 13.6% (inactive): MCF7 breast
-83.3% (active) and 37.7% (inactive): BT-549 breast
-95.9% (active) and 22.8% (inactive): HCC-2998 colon

CCOC(=O)c1nc2c3ccccc3cnn2c1C(=O)c1ccc(OC)cc1
inactive: T-47D breast 85.9% | BT-549 breast 98.2% | MDA-MB-435 melanoma 107% | SW-620 colon 99.2% | MCF7 breast 80.8% | HCT-116 colon 92% | HCC-2998 colon 99.2% | KM12 colon 102%

Cc1ccc2nc3ccccc3c(NCc3ccc(Cl)cc3)c2c1
active: MCF7 breast -20.8% | HCC-2998 colon -79%
inactive: T-47D breast 57.9% | BT-549 breast 75.6% | MDA-MB-435 melanoma 70.3% | SW-620 colon 32.1% | HCT-116 colon 14.7% | KM12 colon 77.1%

O=C(Nc1cc(C(F)(F)F)cc(C(F)(F)F)c1)c1cc(Cl)ccc1O
active: T-47D breast -14% and -1.66% | BT-549 breast -31.5% | MDA-MB-435 melanoma -21.2% and -8.57% | SW-620 colon 2% and 5.7% | MCF7 breast 3.02% and 1.11% | HCT-116 colon -20.2% and -28.9% | HCC-2998 colon -25.4% and 4.04% | KM12 colon -24.3% and -33%

CCOC(=O)c1cnn(-c2ccc(S(N)(=O)=O)cc2)c1N
inactive: T-47D breast 103% | BT-549 breast 96% | MDA-MB-435 melanoma 109% | SW-620 colon 110% | MCF7 breast 95.2% | HCT-116 colon 94.4% | HCC-2998 colon 115% | KM12 colon 122%

COc1ccc(C/C(C)=C(/c2ccc(OCCN3CCCCCC3)cc2)c2ccc(OC(=O)c3ccccc3)cc2)cc1
inactive: T-47D breast 71.9% | BT-549 breast 106% | MDA-MB-435 melanoma 104% | SW-620 colon 98.4% | MCF7 breast 60.5% | HCT-116 colon 93.3% | HCC-2998 colon 105% | KM12 colon 120%

COc1ccc(-c2ccc(-c3ccc(C(=N)N)cn3)s2)cc1Cl
active: T-47D breast -43.4% | MDA-MB-435 melanoma -96.9% | SW-620 colon -87.5% | MCF7 breast -68.9% | HCT-116 colon -62.6% | HCC-2998 colon -80.9% | KM12 colon -45.3%
inactive: BT-549 breast 107%

C=C(CN1CC=CCC1)[C@@H]1CC[C@]2(COC(C)=O)CC[C@]3(C)[C@H](CC[C@@H]4[C@@]5(C)CC[C@H](O)C(C)(C)[C@@H]5CC[C@]43C)[C@@H]12
inactive: T-47D breast 78.7% | BT-549 breast 106% | MDA-MB-435 melanoma 99.2% | SW-620 colon 97.4% | MCF7 breast 90.4% | HCT-116 colon 93.6% | HCC-2998 colon 112% | KM12 colon 106%

Cc1cccc(-c2nnc(SCC(=O)Nc3ncc(Cc4ccccc4)s3)n2N2C(=O)CSC2=S)c1
inactive: T-47D breast 43.8% | BT-549 breast 78.5% | MDA-MB-435 melanoma 48.5% | SW-620 colon 49.6% | MCF7 breast 56.2% | HCT-116 colon 25% | HCC-2998 colon 70.9% | KM12 colon 71.7%

O=C(Nc1ccc2ncsc2c1)c1csc(Nc2ccc3[nH]ncc3c2)n1
inactive: T-47D breast 36.4% | BT-549 breast 73.4% | SW-620 colon 20.9% | MCF7 breast 21.6% | HCT-116 colon 47.5% | HCC-2998 colon 72.5% | KM12 colon 30.9%
active: MDA-MB-435 melanoma -27.1%

CC1(C)C(N)=Nc2cc(OCCCCN3Cc4ccccc4C3)c(OCC3CC3)cc21
active: HCC-2998 colon -0.545%
inactive: T-47D breast 37.7% | BT-549 breast 83.7% | MDA-MB-435 melanoma 71.9% | SW-620 colon 92.8% | MCF7 breast 48.5% | HCT-116 colon 47% | KM12 colon 96%

Cc1ccc(-c2nc([P+](c3ccccc3)(c3ccccc3)c3ccccc3)c(Nc3ccccc3)o2)cc1
active: T-47D breast 8.18% | BT-549 breast 2.14% | MDA-MB-435 melanoma -32.9% | SW-620 colon -29.9% | MCF7 breast 0.233% | HCT-116 colon -22.2% | HCC-2998 colon -51.5% | KM12 colon -35.1%
